Hits are enriched below; roughly 8.7% of the tested compounds scored in any of these assays.
Sfp inh – blocks B. subtilis Sfp PPTase activity | Q9F4F7 | 310,000 tested, 3.5% active | Biochemical Sfp PPTase activity, qHTS | Potency, µM, for inactives: largest response in the series, negative = inhibition, hits mostly inhibitors;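 further: the enzyme is Sfp with the accession as filed and its product quenches rhodamine fluorescence; 0% = enzyme reaction without inhibitor and -100% = no enzyme wells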
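Buffer: 50 mM Hepes-Na pH 7.6, 10 mM MgCl2, 0.01% Nonidet P-40, 0.01% BSA. Enzyme 15 nM, pre-exposed to compound 15 min; substrates then added and fluorescence change tracked over 30 min.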
ALOX12 inh – ALOX12 (human) lipoxygenase inhibition. P18054. purified 12hLO, xylenol orange hydroperoxide absorbance. Potency, µM (highest dose often 108 µM), inactives show top-dose activity change, negative = inhibition, usual class: inhibitors. 580,000 tested, 1.1% active; further: on the % scale 0 is the no-effect control and ±100 the full control effect
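Purified human 12hLO at 150 nM in 25 mM Hepes, 0.01% Triton X-100, pH 7.0, preincubated 15 min at room temperature with compound. Reaction started with 40 uM arachidonic acid, 30 min at room temperature. Hydroperoxide measured by Fe-xylenol orange, 573/405 nm absorbance ratio.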
BAZ2B inh – blocks human BAZ2B | Q9UIF8 | AlphaScreen BAZ2B-H3K14Ac peptide displacement | Potency, µM (series often up to 114 µM), without a hit: top-dose activity change, negative = inhibition, actives largely listed as inhibitors | 360,000 tested, 4.4% active; further: on the % scale 0 is the no-effect control and ±100 the full control effect; nearly all actives have a fitted effect of over 60% in size
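BAZ2B 50 nM plus b-H3(5-23)K14Ac 50 nM, PBS pH 7.4/0.01% Tween-20, 30 min RT; compound added (max 110 uM), 30 min RT; streptavidin donor/Ni-chelate acceptor beads 10 ug/mL final, 20 min dark; AlphaScreen read.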
HP1b binding inh – blocks HP1-beta chromodomain binding to methylated histone tails; P83916; Potency, µM (highest dose often 114 µM), for inactives: at the top dose activity change, negative = inhibition, usual class: inhibitors; AlphaScreen HP1-beta / biotin-H3K9me3 peptide binding; 390,000 tested, 0.56% active; further: nearly all actives have a fitted effect of over 70% in size
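HP1-beta protein (50 nM final) preincubated 30 min at room temperature with biotinylated H3(1-18)K9me3 peptide (50 nM) in PBS pH 7.4, 0.01% Tween-20, then compound added for 30 min. AlphaScreen streptavidin donor/nickel chelate acceptor beads (10 ug/mL final), 30 min dark, luminescence read.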
JMJD2A Tudor – blocks the human JMJD2A Tudor domain. O75164. AlphaScreen JMJD2A-Tudor / H3K4me3 peptide binding. Potency, µM (top dose mostly 114 µM), for the others: at the top dose activity change, negative = inhibition, hits mostly inhibitors. 390,000 tested, 4.4% active. AID 504339; further: on the % scale 0 is the no-effect control and ±100 the full control effect; nearly all actives have a fitted effect of over 50% in size
G9a block – G9a (human) methyltransferase inhibition; 350,000 tested, 8.8% active; Q96KQ7; Potency, µM (doses to about 102 µM), without a hit: top-dose activity, negative = inhibition, hits mostly inhibitors; G9a H3K9 monomethylation, AlphaScreen, 2 h; further: on the % scale 0 is the no-effect control and ±100 the full control effect; nearly all actives have a fitted effect of over 75% in size
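Quantitative HTS format: methyltransferase activity on a biotin-tagged H3K9 peptide is measured by AlphaScreen, using a rabbit anti-monomethyl-H3K9 antibody with streptavidin donor and anti-IgG acceptor beads. Final levels are 20 nM enzyme, 500 nM peptide, 20 uM SAM; 2 h RT.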
* marks the source's active call; other numbers are inactive results; i = inactive; ? = inconclusive; nt = not tested or not shown; [ ] = another dose, or the depositor's remark. The call rests on the fitted dose curve; in most records, active means well fitted curve in the direction sought with a large enough effect; inconclusive means small, poorly fitted or top-dose-only effect, or another doubt; inactive means no such curve, though single readings can be large; an effect the other way counts as inactive or inconclusive. Potency means the concentration at half of the fitted maximal effect.

SMILES	Sfp inh	ALOX12 inh	BAZ2B inh	HP1b binding inh	JMJD2A Tudor	G9a block
COc1ccc2[nH]c(C)c(C(=O)CN3CCC(Cc4ccccc4)CC3)c2c1	nt	25µM*	nt	nt	nt	nt
O=C(O)c1ccc(/C=N/n2c(C3CCCCC3)n[nH]c2=S)cc1	16%	i	-14%	20%	3.5µM*	10µM*
CN1CCN(CCC(=O)N/N=C/c2ccccn2)CC1	-38%	-3%	?	7%	7.9µM*	1.3µM*
COc1ccc(N2Cc3cccc(C(=O)NCc4ccc(Cl)cc4)c3C2=O)cc1	nt	-8%	nt	nt	nt	nt
COc1ccc(CNCC(=O)Nc2cccc(S(N)(=O)=O)c2)cc1	?	?	56µM*	7%	0.71µM*	-142%[59 µM]
O=C(CCc1ccccn1)N1CCCC(Nc2cccc(F)c2)C1 (stereo unspecified)	16%	-16%	-3%	29%	7.1µM*	10%
CCc1nc(CC(=O)Nc2ccc(C)cc2)sc1C	nt	-10%	nt	nt	nt	nt
C=CCn1c(C)cc(C2=NNC(=NC(C)(C)C)SC2)c1C	56µM*	-31%	?	-25%	?	?
O=C1c2cc(N3CCOCC3)nc(-c3cccc(O)c3)c2CN1CC(F)(F)F	nt	-29%[176 µM]	nt	nt	nt	nt
COc1cccc(N2CCN(C(=O)CCCCCNc3nc(=S)[nH]c4ccccc34)CC2)c1	10%	-22%	32µM*	-3%	-33%	-46%
Nc1cccc(Cl)c1N1CCOCC1	15%	13%	-1%	?	20µM*	12%[0.0925 µM]
COc1ccc(CNC(=O)[C@H](C)[C@H]2C[C@]2(C)[C@H](NC(=O)OCc2ccccc2)c2ccccc2)cc1OC	7%	nt	nt	nt	nt	nt
CC1=CC(C)(C)Nc2ccc(Cc3ccc4c(c3)C(C)=CC(C)(C)N4)cc21	-3%	?	14µM*	?	18µM*	10µM*
CCOc1nc2ccccc2nc1N1CCC(C(=O)Nc2ccc(Cl)cc2C)CC1	nt	-51%	nt	nt	nt	nt
O=C(CCc1c[nH]c2ccccc12)Nc1ccc(Oc2ccccc2)cc1	nt	112%	nt	nt	nt	nt
S=C(NCCC1=CCCCC1)Nc1ccc(Br)cc1	nt	-10%	nt	nt	nt	nt
O=c1oc2ccccc2c(Nc2cc3ccccc3cc2O)c1[N+](=O)[O-]	-10%	?	11µM*	-8%	?	?
CCOc1cccc(N2C(=O)CC(N(CCc3ccc(OC)c(OC)c3)C(=O)CC)C2=O)c1 (stereo unspecified)	8%	?	-10%	11%	1%	-2%[59 µM]
Cc1cc(OCCOCCN2CCCC2)ccc1C(C)C	-10%	?	?	19%	5µM*	20µM*
Cc1ccc(-c2ccc(CN3C(C)C(=O)N(Cc4cn(Cc5ccco5)nn4)CCS3(=O)=O)cc2)cc1 (stereo unspecified)	nt	11µM*	nt	nt	nt	nt
Cc1ccc2oc(C(=O)N3CCN(C(c4ccccc4)c4ccccc4)CC3)cc(=O)c2c1	nt	66%	nt	nt	nt	nt
O=C(Nc1ccccc1)Nc1cccc(Cl)c1	-6%	0%	-1%	34%	9%	10%[12.7 µM]
O=C(COC(=O)c1nc(Cl)ccc1Cl)Nc1ccc(Cl)cn1	nt	?	3%	32%	1%	16%[12.7 µM]
O=C1CCc2cc(S(=O)(=O)NCc3ccccc3Cl)cc3c2N1CCC3	nt	-15%	nt	nt	nt	nt
CNc1oc(-c2cccs2)nc1S(=O)(=O)c1ccccc1	19%	0%	-32%	13%	-18%	?
SMILES	Sfp inh	ALOX12 inh	BAZ2B inh	HP1b binding inh	JMJD2A Tudor	G9a block
CC(C)n1ncc2c(C(=O)Nc3ccccc3F)c3c(nc21)CCC3	nt	8%	nt	nt	nt	nt
Cc1ccc(CNC(=O)c2c[nH]n3c(=O)c(Cc4ccc(Cl)cc4)c(C)nc23)cc1	nt	-13%	-15%	34%	-33%	25%[59 µM]
O=C(c1ccn[nH]1)N1CC(F)(F)C[C@H]1c1nc(C2CC2)no1	nt	75%	nt	nt	nt	nt
CCOC(=O)C1=C(COC(=O)CCOc2ccccc2)NC(=O)NC1C (stereo unspecified)	nt	-6%	32%	-13%	100µM*	27%[12.7 µM]
CCOC(=O)c1c(NC(=O)Cn2nnc(-c3ccccc3)n2)sc(CC)c1C	nt	13µM*	nt	nt	nt	nt
O=C(NCc1ccccc1Cl)c1ccc2c(c1)NC(=O)C(CS(=O)(=O)Cc1ccc(F)cc1Cl)N2 (stereo unspecified)	nt	?	-17%	-13%	-16%	?
CN(CCO)c1nc(N)c2c(N)nc3c(c2c1C#N)CC(=O)N3C1CCCC1	50µM*	nt	?	nt	nt	?
Cc1cccc(N2C(=O)CC(N3CCN(c4ccc(Cl)cc4)CC3)C2=O)c1 (stereo unspecified)	5%	2%	-6%	39%	-21%	3%
COc1ccc(O[C@H]2COCCN(C(=O)COc3ccccc3)C2)cc1	nt	47%[176 µM]	nt	nt	nt	nt
O=[N+]([O-])c1cccc(/C=N/NS(=O)(=O)c2ccccc2)c1	0%	4%	-7%	50%	-19%	nt
COCCn1c2c(c(=O)n1-c1ccccc1)CCN(C(=O)c1cc3ccccc3n1C)C2	nt	4%[176 µM]	nt	nt	nt	nt
CCc1noc(-c2cn(C3CCN(C(=O)c4ccco4)C3)nn2)n1 (stereo unspecified)	nt	7%	nt	nt	nt	nt
CC1=C(C(=O)Nc2ccccc2)C(c2ccco2)C(C#N)=C(SCc2ccccc2)N1 (stereo unspecified)	4%	nt	-32%	nt	nt	?
CCOc1ccc(-n2nc3ccc(NC(=O)Cc4ccccc4)cc3n2)cc1	nt	-26%	-1%	-8%	-15%	-36%[59 µM]
COc1ccc2[nH]c3nc(SCC(=O)NNC(=O)c4ccc(OC)c(OC)c4)nnc3c2c1	-5%	0%	4%[57.1 µM]	42%	-19%	?
C#CCNC(=O)c1ccc2nccn2c1	nt	3%[12.5 µM]	nt	nt	nt	nt
O=C(Cc1c[nH]c2ncc(-c3ccsc3)cc12)N1CCOCC1	nt	21%[176 µM]	nt	nt	nt	nt
COc1ccc(N(C)C(=O)Cc2noc3ccccc23)c(OC)c1	nt	-7%	nt	nt	nt	nt
O=C(Nc1ccc2oc(=O)ccc2c1)c1ccc(-c2ccccc2[N+](=O)[O-])o1	-22%	?	-21%	8%	-31%	-25%
CCOc1ccc(NC(=O)c2c(NCc3cccs3)sc3c2CCCCC3)cc1	nt	-28%	?	-5%	?	8.9µM*
CCCN1CCN(CCCNC(=O)c2cc3c(=O)oc4ccc(C)cc4c3s2)CC1	4%	-9%	-4%	22%	-10%	-1%
Cc1ccc(S(=O)(=O)Cn2nnnc2CN2CCCC3(CCCCC3)C2)cc1	3%	?	0%	54%	3%	25µM*
CCN(CCCNC(=O)CCCn1c(=O)[nH]c2ccccc2c1=O)c1cccc(C)c1	-7%	0%	?	-12%	-28%[57.1 µM]	13µM*
CCOC(=O)c1coc(CNC(=O)c2c(C)oc3c2CCCC3)c1	-1%	-2%	?	-1%	-27%	56µM*
CCOC(=O)c1c(-c2ccc(OC)cc2)csc1NC(=O)CCN1CCOCC1	35µM*	?	22µM*	?	20µM*	3.5µM*
C/C(=N\NC(=O)COc1ccccc1-c1ccccc1)c1cccnc1	4%	10%	-19%	29%	-5%	-13%
COc1ccc(C(=O)NC(=S)NNC(=O)c2ccc(C)cc2)cc1	nt	?	nt	9%	?	nt
